Assay results as given in PubChem BioAssay AID651957 (The Scripps Research Institute Molecular Screening Center, 2012).
Among all 370,000 compounds or so, about 620 (0.17%) were called active. The entries come from a sample that favours actives as a whole. Unmarked numbers belong to inactive results.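 How the source made its calls: active means inhibition above the mean inhibition of all tested compounds plus 3 SD, set per campaign (cut at about 52% in these data); inactive means the rest.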

Target: Nuclear receptor coactivator 2 (Homo sapiens) (UniProt Q15596)
Assay: inhibition of GAL4-SRC2 driven luciferase reporter, primary screen, SRC2 inhibitor project, cell-based, luminescence (AID 651957);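 further: 0% = DMSO treated cells and 100% = cells given Gossypol at 36 µM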
Conditions: HEK293 GAL4-SRC2 luciferase reporter, at 9 µM, stronger effect = higher value

Nuclear receptor coactivator 2 (Homo sapiens), sequence (Q15596 whole entry, looked up, the tested form may be a part): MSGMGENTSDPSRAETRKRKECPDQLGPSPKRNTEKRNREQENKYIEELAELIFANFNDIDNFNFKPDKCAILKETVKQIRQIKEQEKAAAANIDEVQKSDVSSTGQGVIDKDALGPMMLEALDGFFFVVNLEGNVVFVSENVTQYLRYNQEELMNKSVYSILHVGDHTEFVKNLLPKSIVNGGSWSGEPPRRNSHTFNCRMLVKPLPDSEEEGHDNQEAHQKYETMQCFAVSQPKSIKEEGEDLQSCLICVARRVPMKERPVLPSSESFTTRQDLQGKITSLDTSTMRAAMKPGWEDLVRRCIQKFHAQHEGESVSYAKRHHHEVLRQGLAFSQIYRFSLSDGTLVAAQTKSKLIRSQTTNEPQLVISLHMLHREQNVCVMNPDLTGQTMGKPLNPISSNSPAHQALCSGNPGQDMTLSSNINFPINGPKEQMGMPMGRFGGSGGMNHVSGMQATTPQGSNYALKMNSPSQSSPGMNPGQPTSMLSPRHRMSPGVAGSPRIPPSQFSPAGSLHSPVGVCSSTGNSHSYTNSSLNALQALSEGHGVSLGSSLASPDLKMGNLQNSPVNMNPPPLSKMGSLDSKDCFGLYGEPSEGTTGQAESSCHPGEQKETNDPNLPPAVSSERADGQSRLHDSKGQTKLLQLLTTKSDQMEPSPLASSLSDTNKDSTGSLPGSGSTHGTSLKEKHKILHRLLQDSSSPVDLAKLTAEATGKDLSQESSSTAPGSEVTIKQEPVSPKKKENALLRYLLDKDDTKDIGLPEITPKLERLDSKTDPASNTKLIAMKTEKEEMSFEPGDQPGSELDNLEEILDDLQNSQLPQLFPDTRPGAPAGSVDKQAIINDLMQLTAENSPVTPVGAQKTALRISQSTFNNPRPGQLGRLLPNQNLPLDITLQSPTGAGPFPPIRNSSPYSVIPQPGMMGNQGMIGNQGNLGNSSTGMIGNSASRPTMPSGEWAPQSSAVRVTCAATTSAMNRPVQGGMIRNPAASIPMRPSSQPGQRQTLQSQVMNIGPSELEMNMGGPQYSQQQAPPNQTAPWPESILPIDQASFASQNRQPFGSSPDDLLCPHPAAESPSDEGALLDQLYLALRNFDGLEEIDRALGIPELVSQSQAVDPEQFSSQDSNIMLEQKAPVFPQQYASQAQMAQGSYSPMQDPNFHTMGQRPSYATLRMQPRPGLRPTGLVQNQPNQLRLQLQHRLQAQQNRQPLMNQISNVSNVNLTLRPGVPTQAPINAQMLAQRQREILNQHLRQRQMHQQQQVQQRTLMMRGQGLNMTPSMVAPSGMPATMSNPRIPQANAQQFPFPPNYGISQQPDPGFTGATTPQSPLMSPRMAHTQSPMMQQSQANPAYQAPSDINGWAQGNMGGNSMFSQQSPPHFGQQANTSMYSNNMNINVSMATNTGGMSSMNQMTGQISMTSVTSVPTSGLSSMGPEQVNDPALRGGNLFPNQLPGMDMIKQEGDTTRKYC

| Compound | inhibition |
| --- | --- |
| COC1C(O)C(C)OC(OC2CCC3(C=O)C(CCC4C3CCC3(C)C(C5=CC(=O)OC5)CCC43O)C2)C1O (stereo not given) | 55% (active) |
| Brc1ccc2c(c1)CNCc1cnnn1-2 | -46.2% |
| CC1([N+](=O)[O-])COP(=O)(Nc2ccc(F)cc2)OC1 (stereo not given) | -54.9% |
| COP(=O)(Sc1ccccc1)C(Cc1ccccc1)NC(=O)OCc1ccccc1 (stereo not given) | 2.58% |
| C[C@]12CC[C@H](O)C[C@H]1CC[C@@H]1C2CC[C@]2(C)[C@@H](C3=CC(=O)OC3)[C@@H](O)C[C@]12O (stereo not given in full) | 10.7% |
| CC(C)n1c(=O)c(C=Nc2ccc(Br)cc2)c(O)n(Cc2ccco2)c1=O | 8.44% |
| CCC(C)(O)C(=O)OC1C(=O)OC2CC3C(C)=CC(=O)C(O)C3(C)C3C4(O)OCC23C1C(C)C4O (stereo not given) | 74.8% (active) |
| O=C(COc1ccc2ccccc2c1)N1CCN(Cc2ccncc2)CC1 | 9.05% |
| CCN1CCN(C(=O)Cc2coc3cc(C)cc(C)c23)CC1 | -5.27% |
| Cc1ccccc1CCC[C@@H](CC1CCCCC1)CN(C)C(=O)Oc1ccccc1 | -0.22% |
